What is called inhibition is the relative decrease from the control value, in per cent.

Assay [1] concerns the target Sphingosine kinase 1 (Homo sapiens) (UniProt Q9NYA1). Conditions: at 1 µM.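 Further: mean SPHK1 inhibition value reported from the GSK PKIS kinase panel screen.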
Assay [2] addresses T1, Sphingosine kinase 2 (Homo sapiens) (UniProt Q9NRA0).
T1 sequence (whole entry): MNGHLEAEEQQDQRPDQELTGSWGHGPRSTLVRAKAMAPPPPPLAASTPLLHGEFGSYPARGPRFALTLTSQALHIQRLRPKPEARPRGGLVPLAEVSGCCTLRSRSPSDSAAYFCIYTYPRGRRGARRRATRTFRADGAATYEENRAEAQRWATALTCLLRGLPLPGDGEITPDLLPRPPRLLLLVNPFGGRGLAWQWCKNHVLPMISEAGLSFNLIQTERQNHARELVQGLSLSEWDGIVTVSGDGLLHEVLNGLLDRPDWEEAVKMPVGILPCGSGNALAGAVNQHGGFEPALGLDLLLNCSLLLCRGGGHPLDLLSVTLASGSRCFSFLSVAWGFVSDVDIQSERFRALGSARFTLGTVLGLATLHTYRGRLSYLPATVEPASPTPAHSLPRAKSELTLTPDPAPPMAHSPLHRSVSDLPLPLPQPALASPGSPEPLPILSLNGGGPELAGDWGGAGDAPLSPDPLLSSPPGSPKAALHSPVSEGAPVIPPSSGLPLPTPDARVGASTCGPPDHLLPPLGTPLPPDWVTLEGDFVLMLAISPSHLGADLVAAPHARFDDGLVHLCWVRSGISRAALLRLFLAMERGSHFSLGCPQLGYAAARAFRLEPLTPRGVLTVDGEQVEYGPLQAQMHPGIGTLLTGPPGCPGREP
Conditions: at 0.1 µM.

In assay [3] the target is T1, Sphingosine kinase 2 (Homo sapiens). Conditions: at 1 µM.
Assay [4] addresses Casein kinase II subunit alpha (Homo sapiens) (UniProt P68400). Conditions: at 0.1 µM.
For assay [5] the target is unchanged. Conditions: at 1 µM.
In assay [6] the target is T2, Inhibitor of nuclear factor kappa-B kinase subunit alpha (Homo sapiens) (UniProt O15111).
T2 sequence (whole entry): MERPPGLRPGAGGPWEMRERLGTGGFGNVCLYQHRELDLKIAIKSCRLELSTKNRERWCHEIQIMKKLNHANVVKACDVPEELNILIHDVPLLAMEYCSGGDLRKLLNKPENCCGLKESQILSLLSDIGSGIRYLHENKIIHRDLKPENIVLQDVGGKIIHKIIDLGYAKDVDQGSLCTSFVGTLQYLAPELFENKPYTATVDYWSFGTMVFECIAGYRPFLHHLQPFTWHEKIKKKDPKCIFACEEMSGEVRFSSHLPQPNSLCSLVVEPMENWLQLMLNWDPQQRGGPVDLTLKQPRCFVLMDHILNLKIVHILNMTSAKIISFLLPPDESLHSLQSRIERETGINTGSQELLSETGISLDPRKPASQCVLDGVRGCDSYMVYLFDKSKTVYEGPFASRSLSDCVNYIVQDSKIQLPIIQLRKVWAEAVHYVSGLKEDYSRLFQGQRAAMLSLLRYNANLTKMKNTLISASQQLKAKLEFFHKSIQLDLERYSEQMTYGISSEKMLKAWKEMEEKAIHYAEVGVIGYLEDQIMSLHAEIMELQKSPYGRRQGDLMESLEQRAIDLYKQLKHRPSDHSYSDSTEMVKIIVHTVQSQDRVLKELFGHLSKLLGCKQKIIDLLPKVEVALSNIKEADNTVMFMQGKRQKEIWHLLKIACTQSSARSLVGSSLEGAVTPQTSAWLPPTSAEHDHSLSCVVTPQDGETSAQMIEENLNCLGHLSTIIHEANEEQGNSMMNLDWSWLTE
Conditions: at 0.1 µM.

Assay [7] deals with T2, Inhibitor of nuclear factor kappa-B kinase subunit alpha (Homo sapiens). Conditions: at 1 µM.
Assay [8] deals with T3, Inhibitor of nuclear factor kappa-B kinase subunit beta (Homo sapiens) (UniProt O14920).
T3 sequence (whole entry): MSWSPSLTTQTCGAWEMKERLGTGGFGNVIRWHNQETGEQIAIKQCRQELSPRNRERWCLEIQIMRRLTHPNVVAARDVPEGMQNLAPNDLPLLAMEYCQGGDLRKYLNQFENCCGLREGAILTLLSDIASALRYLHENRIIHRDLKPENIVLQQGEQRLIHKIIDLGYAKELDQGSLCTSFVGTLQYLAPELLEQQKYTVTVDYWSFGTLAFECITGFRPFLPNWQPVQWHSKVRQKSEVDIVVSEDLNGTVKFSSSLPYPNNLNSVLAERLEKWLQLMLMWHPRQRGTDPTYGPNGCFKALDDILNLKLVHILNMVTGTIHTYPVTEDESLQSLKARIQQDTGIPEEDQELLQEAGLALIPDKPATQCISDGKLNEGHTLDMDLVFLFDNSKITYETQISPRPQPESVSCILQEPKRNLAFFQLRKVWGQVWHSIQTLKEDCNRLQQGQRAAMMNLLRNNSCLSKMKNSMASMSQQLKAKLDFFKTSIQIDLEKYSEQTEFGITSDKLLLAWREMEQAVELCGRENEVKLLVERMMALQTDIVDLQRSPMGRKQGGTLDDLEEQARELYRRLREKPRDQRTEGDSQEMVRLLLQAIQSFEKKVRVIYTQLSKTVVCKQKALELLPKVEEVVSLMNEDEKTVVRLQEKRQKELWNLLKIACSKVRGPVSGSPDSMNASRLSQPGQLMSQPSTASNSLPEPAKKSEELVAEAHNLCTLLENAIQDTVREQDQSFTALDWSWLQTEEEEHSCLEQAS
Conditions: at 0.1 µM.

In assay [9] the target is T3, Inhibitor of nuclear factor kappa-B kinase subunit beta (Homo sapiens). Conditions: at 1 µM.
For assay [10], the target named is T4, Inhibitor of nuclear factor kappa-B kinase subunit epsilon (Homo sapiens) (UniProt Q14164).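 Further: mean inhibition of IKKε reported, from the GSK PKIS dataset.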
T4 sequence (whole entry): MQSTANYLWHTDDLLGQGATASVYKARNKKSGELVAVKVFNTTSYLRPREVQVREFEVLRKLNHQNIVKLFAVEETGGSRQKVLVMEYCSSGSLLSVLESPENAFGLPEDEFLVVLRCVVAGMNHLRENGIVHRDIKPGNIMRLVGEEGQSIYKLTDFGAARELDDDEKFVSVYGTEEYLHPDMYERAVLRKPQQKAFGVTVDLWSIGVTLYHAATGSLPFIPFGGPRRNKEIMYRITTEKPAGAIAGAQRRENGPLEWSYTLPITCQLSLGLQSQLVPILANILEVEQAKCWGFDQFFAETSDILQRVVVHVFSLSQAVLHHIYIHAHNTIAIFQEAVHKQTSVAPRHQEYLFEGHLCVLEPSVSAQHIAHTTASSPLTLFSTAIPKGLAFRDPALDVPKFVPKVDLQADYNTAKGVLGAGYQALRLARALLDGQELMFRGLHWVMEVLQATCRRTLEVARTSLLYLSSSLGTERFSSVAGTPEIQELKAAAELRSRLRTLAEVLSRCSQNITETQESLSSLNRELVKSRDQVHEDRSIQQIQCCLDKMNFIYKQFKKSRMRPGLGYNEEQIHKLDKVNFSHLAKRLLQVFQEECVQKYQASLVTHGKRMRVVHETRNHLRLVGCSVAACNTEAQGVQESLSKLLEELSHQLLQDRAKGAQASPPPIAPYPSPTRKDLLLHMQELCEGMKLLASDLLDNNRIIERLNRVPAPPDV
Conditions: at 0.1 µM.

Molecules are shown by their SMILES.

Chain of Sphingosine kinase 1 (Homo sapiens) (Q9NYA1 whole entry): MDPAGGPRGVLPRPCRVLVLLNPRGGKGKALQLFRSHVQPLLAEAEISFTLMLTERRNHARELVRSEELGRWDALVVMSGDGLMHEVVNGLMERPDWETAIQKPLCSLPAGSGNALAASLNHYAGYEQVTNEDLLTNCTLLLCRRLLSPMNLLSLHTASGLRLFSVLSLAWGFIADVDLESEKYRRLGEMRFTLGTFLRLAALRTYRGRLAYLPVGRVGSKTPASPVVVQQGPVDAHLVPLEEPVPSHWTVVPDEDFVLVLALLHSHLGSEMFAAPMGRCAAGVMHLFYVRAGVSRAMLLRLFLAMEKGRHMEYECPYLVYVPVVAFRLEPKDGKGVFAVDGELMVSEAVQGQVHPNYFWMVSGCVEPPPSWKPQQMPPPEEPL
Chain of Casein kinase II subunit alpha (Homo sapiens) (P68400 whole entry, looked up): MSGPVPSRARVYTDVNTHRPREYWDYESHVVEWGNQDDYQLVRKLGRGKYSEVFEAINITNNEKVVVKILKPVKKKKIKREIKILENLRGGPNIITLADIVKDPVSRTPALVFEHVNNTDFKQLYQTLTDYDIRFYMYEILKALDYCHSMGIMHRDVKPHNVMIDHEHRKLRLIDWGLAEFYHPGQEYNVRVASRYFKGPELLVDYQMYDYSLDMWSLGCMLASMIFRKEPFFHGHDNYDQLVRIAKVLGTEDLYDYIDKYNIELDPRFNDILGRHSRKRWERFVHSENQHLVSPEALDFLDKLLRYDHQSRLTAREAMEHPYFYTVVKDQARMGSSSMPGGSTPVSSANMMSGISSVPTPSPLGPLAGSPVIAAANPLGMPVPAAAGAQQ

With `NC(=O)Cc1ccccc1Oc1nccc(-c2c(-c3ccc(F)cc3)ncn2C2CCNCC2)n1`, the inhibition in assay [1] was -2.09%; in [2], 0.16%; in assay [3], 0.42%; in assay [4], 1.72%; in assay [5], 2.63%; in [6], 8.64%. Moreover, the inhibition in assay [7] worked out at 0.14%; in [8], 4.37%; in assay [9], 3.54%; in assay [10], 2.28%.
For `CS(=O)(=O)CCNCc1ccc(-c2ccc3ncnc(Nc4ccc(OCc5ccccc5)c(Br)c4)c3c2)o1`, the inhibition was -1.39% in [1]; -0.25% in assay [2]; -1.58% in assay [3]; 13.7% in [4]; 5.24% in [5]; 3.37% in assay [6]. The inhibition in assay [7] was determined as 1.56%; in assay [8], 9.38%; in assay [9], 11%; in assay [10], 6.98%.
Consider `COc1ccc2ncn(-c3cc(O[C@H](C)c4ccccc4Cl)c(C(N)=O)s3)c2c1`, for which the inhibition in assay [1] is -2.39%; in assay [2], -0.22%; in assay [3] it was 0.79%; in [4], 5.1%; in assay [5], 3.41%; in assay [6], 7.01%. In addition, the inhibition worked out at 6.42% in assay [7], 6.12% in assay [8], 4.8% in assay [9] and 5.23% in assay [10].
Consider `Cc1ccc(C(=O)NC2CCC2)cc1-c1ccc(C(=O)NCC2CC2)cc1`, for which the inhibition is -2.08% in assay [1]; 0.15% in assay [2]; -0.32% in assay [3]; 0.14% in [4]; -0.02% in [5]; 5.36% in [6]. Besides, the inhibition amounted to 2.23% in assay [7], 3.94% in assay [8], 0.66% in assay [9] and 3.52% in assay [10].
In the case of `COc1cc(Nc2ncc(-c3ccccc3)o2)cc(OC)c1OC`, the inhibition in assay [1] is 0.49%; in assay [2] it was 1.41%; in assay [3] it was -0.15%; in [4], 0.33%; in assay [5], 4.02%; in assay [6], 2.97%. Besides, the inhibition in assay [7] was 4.62%; in assay [8] it was 0.7%; in assay [9], 4.06%; in assay [10], 0.76%.
With `O=C(Nc1n[nH]c2cc(-c3cc(F)ccc3F)ccc12)C1CC1`, the inhibition in [1] is -2.44%; in [2], 2.23%; in [3], 0.13%; in assay [4], 2.27%; in assay [5], 2.39%; in [6], 8.06%. The inhibition in assay [7] turned out to be 7.87%; in [8] it was 4.95%; in assay [9], 5.11%; in assay [10], 4.29%.
As for `COc1cc(Nc2ncc3c(C)nc(-c4cccc(Oc5ccccc5)c4)n3n2)cc(OC)c1OC`, the inhibition was -0.76% in assay [1]; 0.82% in [2]; 0% in assay [3]; 0.59% in assay [4]; 12.7% in [5]; 2.21% in assay [6]. The inhibition is -5.5% in assay [7], 1.1% in assay [8], 0.16% in assay [9] and 2.97% in assay [10].
Turning to `CN1CCN(CCCNc2nc3ccc(Oc4ccc(NC(=O)Nc5cc(C(F)(F)F)ccc5F)cc4)cc3[nH]2)CC1`, the inhibition in [1] was -1.27%; in assay [2], -0.2%; in assay [3] it was -0.28%; in assay [4] it was -2.06%; in assay [5] it was -5.31%; in assay [6] it was 3.44%. Besides, the inhibition was -6.02% in assay [7], 0.21% in assay [8], -0.85% in assay [9] and -0.49% in assay [10].
As for `Nc1nccc(-c2c(-c3ccc(F)cc3)ncn2C2CCC(O)CC2)n1` (stereo not given), the inhibition in [1] was -4.02%; in assay [2], 2.29%; in assay [3] it was 0.26%; in assay [4], -0.03%; in assay [5], 1.03%; in [6] it was 2.77%. In addition, the inhibition in assay [7] is 5.56%; in assay [8] it was 0.1%; in assay [9], -1.66%; in assay [10], -3.9%.

The values above are taken from ChEMBL document CHEMBL1961873, “Compounds: GSK PKIS; Assays: Nanosyn kinase panel” (2012).
